Holding throughout (assay): log2 ratio of Biotin-Ahx-Ub-VS probe labelling (fragment/DMSO); higher = less target engagement (more negative = stronger competition), active = hit call of the paper (q ≤ 0.05, log2 ratio ≤ -1)
Settings in all cases: compound concentration: 200 uM; treatment time: 3 h

One experiment deals with T1, USP19 (UniProt O94966).
T1 sequence (whole entry): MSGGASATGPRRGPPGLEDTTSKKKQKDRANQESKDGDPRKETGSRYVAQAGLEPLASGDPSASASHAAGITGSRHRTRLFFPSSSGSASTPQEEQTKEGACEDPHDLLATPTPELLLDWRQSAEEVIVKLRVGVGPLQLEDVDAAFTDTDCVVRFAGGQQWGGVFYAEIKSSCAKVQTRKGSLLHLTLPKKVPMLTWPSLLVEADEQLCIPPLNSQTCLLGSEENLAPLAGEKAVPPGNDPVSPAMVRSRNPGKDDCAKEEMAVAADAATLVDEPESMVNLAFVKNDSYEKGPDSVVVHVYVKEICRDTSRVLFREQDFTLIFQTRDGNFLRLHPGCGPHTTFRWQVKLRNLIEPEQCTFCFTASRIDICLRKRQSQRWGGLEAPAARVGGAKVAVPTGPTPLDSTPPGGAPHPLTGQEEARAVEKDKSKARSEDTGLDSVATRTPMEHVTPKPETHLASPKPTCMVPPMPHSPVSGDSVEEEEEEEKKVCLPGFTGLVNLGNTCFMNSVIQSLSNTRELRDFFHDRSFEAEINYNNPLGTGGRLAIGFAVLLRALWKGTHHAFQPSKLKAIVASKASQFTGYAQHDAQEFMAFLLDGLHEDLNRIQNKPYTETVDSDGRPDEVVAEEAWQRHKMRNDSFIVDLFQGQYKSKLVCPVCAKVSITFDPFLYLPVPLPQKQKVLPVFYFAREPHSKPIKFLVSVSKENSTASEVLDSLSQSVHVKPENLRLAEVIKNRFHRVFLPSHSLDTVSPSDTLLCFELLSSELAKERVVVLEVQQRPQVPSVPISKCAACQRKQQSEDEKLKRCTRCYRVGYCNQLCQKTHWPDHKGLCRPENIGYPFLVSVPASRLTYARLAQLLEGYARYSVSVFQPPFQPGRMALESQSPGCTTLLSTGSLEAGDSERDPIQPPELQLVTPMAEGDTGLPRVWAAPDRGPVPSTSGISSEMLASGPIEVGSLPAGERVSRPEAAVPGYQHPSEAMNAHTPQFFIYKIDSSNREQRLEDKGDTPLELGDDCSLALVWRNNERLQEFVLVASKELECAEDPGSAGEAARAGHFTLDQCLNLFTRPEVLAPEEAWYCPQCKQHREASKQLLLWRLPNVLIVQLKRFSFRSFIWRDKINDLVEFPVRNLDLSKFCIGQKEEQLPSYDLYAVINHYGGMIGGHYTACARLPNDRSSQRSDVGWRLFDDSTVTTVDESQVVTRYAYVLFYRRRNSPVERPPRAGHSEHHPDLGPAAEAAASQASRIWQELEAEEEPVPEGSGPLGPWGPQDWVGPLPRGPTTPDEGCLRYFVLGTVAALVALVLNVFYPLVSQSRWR
In outline:
(§1)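 Each value is an average log2 ratio of fragment to vehicle, tested by unpaired t-test. The underlying Spectronaut label-free quantities were global-median-normalised, and only proteins with ≥2 unique peptides were included. Triplicate HEK293T lysate samples (495 µg) were exposed to fragment at 200 µM or vehicle for 3 h, then to Biotin-Ahx-Ub-VS at 0.5 µM final for 1 h, before NeutrAvidin enrichment of labelled DUBs, LysC and trypsin digestion, and diaPASEF LC-MS/MS.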

In another experiment the target is USP24 (UniProt Q9UPU5). In outline:
as §1

The next experiment deals with T2, USP25 (UniProt Q9UHP3).
T2 sequence (whole entry): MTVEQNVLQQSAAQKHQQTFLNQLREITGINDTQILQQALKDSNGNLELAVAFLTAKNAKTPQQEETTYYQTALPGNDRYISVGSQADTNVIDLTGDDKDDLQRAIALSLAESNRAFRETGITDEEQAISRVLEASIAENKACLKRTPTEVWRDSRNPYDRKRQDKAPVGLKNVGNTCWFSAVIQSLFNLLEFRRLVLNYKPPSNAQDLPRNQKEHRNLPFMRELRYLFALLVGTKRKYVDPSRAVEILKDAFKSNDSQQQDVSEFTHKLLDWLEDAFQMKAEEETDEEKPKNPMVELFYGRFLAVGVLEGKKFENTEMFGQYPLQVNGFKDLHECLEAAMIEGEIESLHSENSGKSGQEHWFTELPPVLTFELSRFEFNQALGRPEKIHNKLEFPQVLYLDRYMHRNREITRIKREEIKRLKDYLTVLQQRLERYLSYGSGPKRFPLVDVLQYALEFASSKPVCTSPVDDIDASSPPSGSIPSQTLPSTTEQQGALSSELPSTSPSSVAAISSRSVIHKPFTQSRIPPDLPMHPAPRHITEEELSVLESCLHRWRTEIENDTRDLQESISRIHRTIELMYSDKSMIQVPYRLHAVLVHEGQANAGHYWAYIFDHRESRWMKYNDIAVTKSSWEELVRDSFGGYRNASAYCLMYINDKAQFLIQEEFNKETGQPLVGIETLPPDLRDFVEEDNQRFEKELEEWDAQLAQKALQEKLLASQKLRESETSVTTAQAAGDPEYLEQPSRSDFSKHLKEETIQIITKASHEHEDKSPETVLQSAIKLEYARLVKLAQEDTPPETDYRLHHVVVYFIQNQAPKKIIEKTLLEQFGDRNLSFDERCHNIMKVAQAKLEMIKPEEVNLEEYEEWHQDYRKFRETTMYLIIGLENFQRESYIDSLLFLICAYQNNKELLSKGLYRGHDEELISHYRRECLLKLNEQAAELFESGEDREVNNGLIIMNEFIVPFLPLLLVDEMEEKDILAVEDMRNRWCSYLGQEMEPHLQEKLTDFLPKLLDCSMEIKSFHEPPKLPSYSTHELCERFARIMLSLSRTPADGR
The essentials: as §1

The next experiment has as its target T3, USP28 (UniProt Q96RU2).
T3 sequence (whole entry): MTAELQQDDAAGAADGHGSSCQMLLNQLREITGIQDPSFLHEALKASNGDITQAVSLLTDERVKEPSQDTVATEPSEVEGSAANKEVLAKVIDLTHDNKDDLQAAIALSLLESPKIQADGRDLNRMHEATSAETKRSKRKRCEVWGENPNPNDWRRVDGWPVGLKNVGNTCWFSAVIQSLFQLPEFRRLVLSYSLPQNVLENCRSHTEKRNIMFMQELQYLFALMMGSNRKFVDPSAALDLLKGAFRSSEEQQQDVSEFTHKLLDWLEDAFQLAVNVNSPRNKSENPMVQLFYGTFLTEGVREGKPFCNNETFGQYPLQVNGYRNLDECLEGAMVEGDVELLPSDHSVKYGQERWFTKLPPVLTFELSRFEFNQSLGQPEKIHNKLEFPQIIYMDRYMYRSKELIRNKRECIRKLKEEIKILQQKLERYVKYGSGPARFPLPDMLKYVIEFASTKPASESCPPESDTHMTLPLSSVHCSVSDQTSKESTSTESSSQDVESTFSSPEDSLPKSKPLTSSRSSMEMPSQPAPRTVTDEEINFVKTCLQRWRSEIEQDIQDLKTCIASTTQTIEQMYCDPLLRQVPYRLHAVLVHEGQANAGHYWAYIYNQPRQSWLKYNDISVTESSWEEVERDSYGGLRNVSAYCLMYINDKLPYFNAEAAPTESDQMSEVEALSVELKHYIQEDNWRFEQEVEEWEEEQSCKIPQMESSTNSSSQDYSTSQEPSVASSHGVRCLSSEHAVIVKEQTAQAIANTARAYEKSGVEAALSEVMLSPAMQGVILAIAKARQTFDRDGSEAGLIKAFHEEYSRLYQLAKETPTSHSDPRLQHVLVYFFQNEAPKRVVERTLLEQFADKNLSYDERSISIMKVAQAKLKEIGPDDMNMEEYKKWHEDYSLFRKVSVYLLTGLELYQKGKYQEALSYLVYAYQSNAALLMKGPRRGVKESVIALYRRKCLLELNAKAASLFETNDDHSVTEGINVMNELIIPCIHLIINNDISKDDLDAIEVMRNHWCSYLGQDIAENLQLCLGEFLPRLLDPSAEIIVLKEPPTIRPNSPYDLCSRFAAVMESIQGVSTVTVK
The essentials: as §1

Values without a mark were called inactive.

USP24, sequence (Q9UPU5 whole entry): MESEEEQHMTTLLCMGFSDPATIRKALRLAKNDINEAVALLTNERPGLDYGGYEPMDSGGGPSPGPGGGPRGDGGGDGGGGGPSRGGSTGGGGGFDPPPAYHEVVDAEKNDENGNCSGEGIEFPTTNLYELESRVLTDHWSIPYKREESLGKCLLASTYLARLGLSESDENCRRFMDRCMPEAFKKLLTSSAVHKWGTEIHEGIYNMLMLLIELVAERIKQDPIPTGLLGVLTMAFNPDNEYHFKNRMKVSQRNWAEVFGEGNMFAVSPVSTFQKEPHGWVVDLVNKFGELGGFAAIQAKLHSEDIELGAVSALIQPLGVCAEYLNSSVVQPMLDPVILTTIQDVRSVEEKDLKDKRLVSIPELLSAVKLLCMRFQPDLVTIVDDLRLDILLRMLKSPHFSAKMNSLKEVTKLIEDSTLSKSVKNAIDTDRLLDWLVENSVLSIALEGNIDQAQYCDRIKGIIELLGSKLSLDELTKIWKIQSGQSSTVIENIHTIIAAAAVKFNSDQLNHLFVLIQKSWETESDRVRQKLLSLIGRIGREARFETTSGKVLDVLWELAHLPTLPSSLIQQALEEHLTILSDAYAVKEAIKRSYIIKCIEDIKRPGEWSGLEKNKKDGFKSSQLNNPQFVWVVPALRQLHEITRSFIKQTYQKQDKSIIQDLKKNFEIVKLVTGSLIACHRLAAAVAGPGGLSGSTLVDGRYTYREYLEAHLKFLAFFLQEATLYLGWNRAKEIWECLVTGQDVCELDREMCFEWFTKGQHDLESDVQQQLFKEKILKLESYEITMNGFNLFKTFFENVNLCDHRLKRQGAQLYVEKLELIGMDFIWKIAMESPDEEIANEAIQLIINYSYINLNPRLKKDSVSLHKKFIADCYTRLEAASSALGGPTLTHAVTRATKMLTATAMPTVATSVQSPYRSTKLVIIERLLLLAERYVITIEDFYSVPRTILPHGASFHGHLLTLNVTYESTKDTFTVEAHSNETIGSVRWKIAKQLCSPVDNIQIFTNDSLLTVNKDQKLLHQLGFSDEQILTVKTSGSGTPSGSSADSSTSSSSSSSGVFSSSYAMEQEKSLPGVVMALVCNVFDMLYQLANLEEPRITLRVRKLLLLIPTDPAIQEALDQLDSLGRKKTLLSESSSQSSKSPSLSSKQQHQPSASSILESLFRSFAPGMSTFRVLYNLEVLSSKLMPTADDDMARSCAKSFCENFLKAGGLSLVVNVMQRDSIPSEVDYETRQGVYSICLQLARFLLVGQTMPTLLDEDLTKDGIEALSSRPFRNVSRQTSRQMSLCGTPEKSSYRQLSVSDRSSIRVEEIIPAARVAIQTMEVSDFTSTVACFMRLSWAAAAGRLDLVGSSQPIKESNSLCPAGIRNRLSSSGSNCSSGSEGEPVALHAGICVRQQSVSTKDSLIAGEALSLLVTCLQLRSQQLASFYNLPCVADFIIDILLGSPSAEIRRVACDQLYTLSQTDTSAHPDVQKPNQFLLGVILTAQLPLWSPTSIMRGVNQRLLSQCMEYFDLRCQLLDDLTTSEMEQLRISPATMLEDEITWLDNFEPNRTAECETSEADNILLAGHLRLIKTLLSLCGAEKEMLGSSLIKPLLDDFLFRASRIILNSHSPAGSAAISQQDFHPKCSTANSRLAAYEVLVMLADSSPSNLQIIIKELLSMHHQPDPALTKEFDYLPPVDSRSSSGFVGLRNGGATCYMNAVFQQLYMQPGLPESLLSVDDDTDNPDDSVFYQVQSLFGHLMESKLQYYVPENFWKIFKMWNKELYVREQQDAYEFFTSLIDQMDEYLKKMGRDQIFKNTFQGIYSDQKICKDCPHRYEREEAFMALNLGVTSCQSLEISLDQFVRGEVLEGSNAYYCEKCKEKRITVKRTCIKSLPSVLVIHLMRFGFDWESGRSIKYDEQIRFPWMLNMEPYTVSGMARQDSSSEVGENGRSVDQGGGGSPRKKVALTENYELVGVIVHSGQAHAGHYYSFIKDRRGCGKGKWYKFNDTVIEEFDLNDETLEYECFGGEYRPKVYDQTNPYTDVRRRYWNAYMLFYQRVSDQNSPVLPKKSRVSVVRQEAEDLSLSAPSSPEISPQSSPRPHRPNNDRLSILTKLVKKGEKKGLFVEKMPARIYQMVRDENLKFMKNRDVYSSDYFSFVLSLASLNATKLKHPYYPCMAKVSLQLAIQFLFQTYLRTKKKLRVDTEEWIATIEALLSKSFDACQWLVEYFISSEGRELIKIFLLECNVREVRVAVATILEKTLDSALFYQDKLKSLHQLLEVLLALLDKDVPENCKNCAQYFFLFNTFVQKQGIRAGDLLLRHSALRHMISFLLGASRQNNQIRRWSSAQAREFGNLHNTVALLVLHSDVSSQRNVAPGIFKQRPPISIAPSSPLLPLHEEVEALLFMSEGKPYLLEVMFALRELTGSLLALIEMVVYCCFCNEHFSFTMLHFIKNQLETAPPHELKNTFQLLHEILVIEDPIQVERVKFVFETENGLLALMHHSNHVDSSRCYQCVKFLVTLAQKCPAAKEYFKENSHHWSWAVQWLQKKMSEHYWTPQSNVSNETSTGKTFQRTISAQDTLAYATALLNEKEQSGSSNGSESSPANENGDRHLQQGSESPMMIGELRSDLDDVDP

On to `O=C(CCl)Nc1cc2c(cc1Cl)OCCO2`, for which the “log2 ratio of Biotin-Ahx-Ub-VS probe labelling” value in the experiment with USP19 was 0.00638; with USP24, -0.0527; with USP25, -1.52 (active); in the experiment with USP28 it was -1.81 (active).

For the origin of these results see the supplement of paper PMC11732987, “Enantioselective OTUD7B fragment discovery through chemoproteomics screening and high-throughput optimisation” (Communications Chemistry, 2025).
